Results filed as inconclusive are left out. Active and inactive are the calls of the source. Calls come from the whole dose curve; as a rule, active = well fitted inhibition curve with a large enough effect; inconclusive = small, poorly fitted or top-dose-only effect; inactive = no such curve, though single readings can be large or run the other way.
test: qHTS Screen of the MIPE 4.0 Collection Against Ewings Sarcoma (TC32) (AID 1259256); conditions: TC32 Ewing sarcoma viability, CellTiter-Glo, 48 h; series mostly up to 45.8 µM; note: nearly all actives have a fitted effect of over 45% in size;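 for viability (percent of control): 100% = DMSO-treated cells and 0% = medium-only wells without cells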
From the text: There is a large unmet medical need for treatments for Ewing sarcoma, a pediatric sarcoma. We sought to identify compounds that inhibited Ewing sarcoma cells in vitro with the goal to then test promising drugs in two drug combinations in vitro to look for synergistic drug combinations. Promising combinations would then proceed to additional validation, including in vivo testing.
Using the NCATS developed oncology compound library called the Mechanism of Interrogation Plate (MIPE), four Ewing sarcoma cell lines were evaluated (TC32, TC71, RDES, EW8). Compounds, in a 12-point titration series, were incubated with cells for 48 hours and the read out was cell viability (CellTiter-Glo from Promega). These initial experiments were used to select appropriate concentrations of each single agent for subsequent two-drug matrix combinations such that the concentrations in the matrices would span both activity and non-activity.
Cells, in the log phase of growth, were seeded in 5 uL of RPMI plus 5% FBS, […] L-glutamine, 100 U/ml penicillin and 100 ug/ml streptomycin into 1536-well solid-bottom white tissue culture treated Greiner Bio One Plates (789173-F) using a MultiDrop Combi (Thermofisher Scientific) dispenser and a small sterile cassette. One column was media alone to be used as a :"no cells" control. The plates were then covered with sterilized stainless steel gasketed lids from Kalypsys. After allowing cells to attach for 4 hours, 23 nL of test compound or control (negative control DMSO and positive control 9.2 uM Bortezomib-final) were added from a 1536-well polypropylene compound source plate to each well using a 1536 head pin tool from Kalypsys. Cells were then incubated for 48 hours at 37C, 95% relative humidity and 5% CO2. After 48 hours, plates were removed from the incubator and 3 uL of CellTiter-Glo (Promega) was added using an Aurora Flying Reagent Dispenser Bioraptor. Plates were incubated at room temperature for 10 minutes prior to reading the luminescence on the Viewlux (PerkinElmer). The relative luciferase units are used to calculate the percent activity using the activity of DMSO in the cells and no cells columns for normalization of no inhibition and full inhibition respectively.
Potency is the fitted concentration of half-maximal effect.

SMILES | Potency | viability (percent of control)
CS(=O)(=O)c1ccc(-c2cnc(N)c(C(=O)Nc3ccccc3)n2)cc1 | 4180 nM (active) | 
COC(=O)C1=C(C)NC(C)=C(C(=O)OCCN2CCN(C(c3ccccc3)c3ccccc3)CC2)C1c1cccc([N+](=O)[O-])c1 (stereo not given) | inactive | 
COc1ccc(-n2nc(C(N)=O)c3c2C(=O)N(c2ccc(N4CCCCC4=O)cc2)CC3)cc1 | inactive | 
CC[C@H](CO)Nc1nc(NCc2ccccc2)c2ncn(C(C)C)c2n1 | 20900 nM (active) | 
COCCOc1ccc2c(c1)ncn2-c1ccc2cccc(N3CCC(N)CC3)c2n1 | 23500 nM (active) | 
COc1ccc(C(=O)CC2(O)C(=O)Nc3c(Cl)ccc(Cl)c32)cc1 (stereo not given) | 1660 nM (active) | 
C#Cc1cccc(Nc2ncnc3cc(OC)c(OCCCCCCC(=O)NO)cc23)c1 | 37.2 nM (active) | 
Cc1cc(Nc2cc(N3CCN(C)CC3)nc(C=Cc3ccccc3)n2)n[nH]1 | 2410 nM (active) | 
C[C@@H](Oc1cc(-c2cnn(C3CCNCC3)c2)cnc1N)c1c(Cl)ccc(F)c1Cl | 4180 nM (active) | 
CCN1CCN(Cc2ccc(-c3cc4c(N[C@H](C)c5ccccc5)ncnc4[nH]3)cc2)CC1 | 14.8 nM (active) | 
O=C(NC1CCNCC1)c1[nH]ncc1NC(=O)c1c(Cl)cccc1Cl | 209 nM (active) | 
O=c1[nH]c(=O)n(C2CCCO2)cc1F (stereo not given) | inactive | 
CCc1c2c(nc3ccc(O)cc13)-c1cc3c(c(=O)n1C2)COC(=O)[C@]3(O)CC | inactive | 
O=C(C=Cc1cccnc1)NCCCCC1CCN(C(=O)c2ccccc2)CC1 | 4.2 nM (active) | 
CCCCCN(CCC12CC3CC(CC(C3)C1)C2)C(=O)NCCCc1ccncc1 | 14800 nM (active) | 
c1nc2nc(Nc3ccc(N4CCOCC4)cc3)nc(NC3CCCCC3)c2[nH]1 | 1870 nM (active) | 
O=C(C=Cc1cccc(S(=O)(=O)Nc2ccccc2)c1)NO | 1910 nM (active) | 
COc1ccc2c(OCc3nnc4ccc(-c5ccccc5)nn34)ccnc2c1 | inactive | 
CC(C)c1cnn2c(NCc3ccccc3)cc(N[C@@H](CO)[C@H](O)CO)nc12 | 296 nM (active) | 
CNC(=O)c1cc(Oc2ccc(NC(=O)Nc3cc(C(C)(C)C)nn3-c3ccc4ncccc4c3)c(F)c2)ccn1 | 20900 nM (active) | 

SMILES | Potency | viability (percent of control)
Nc1ccccc1NC(=O)c1ccc(CNc2nccc(-c3cccnc3)n2)cc1 | 935 nM (active) | 
CS(=O)(=O)N1CCN(Cc2cc3nc(-c4cccc5[nH]ncc45)nc(N4CCOCC4)c3s2)CC1 | 418 nM (active) | 
Cc1nc(Nc2n[nH]c3c2CN(C(=O)N[C@H](CN(C)C)c2ccccc2)C3(C)C)c2sccc2n1 | 7430 nM (active) | 
Cc1cc(Nc2cc(NC(=O)c3c(Cl)cccc3Cl)ccn2)nc(N)n1 | 264 nM (active) | 
CC(O)C1C(=O)N2C(C(=O)O)=C(SC3CNC(C(=O)N(C)C)C3)C(C)C12 (stereo not given) | inactive | 
Cc1cn2c(-c3cn[nH]c3)cnc2c(Nc2ccc(C(=O)N3CCNCC3)cc2F)n1 | 13200 nM (active) | 
Cn1cc(-c2[nH]c3cc(NC(=O)[C@H](N)C4CCCCC4)cc4c3c2C=NNC4=O)cn1 | 372 nM (active) | 
CCN1CCN(CC(=O)Nc2ccc(-c3cccc4c(=O)cc(N5CCOCC5)oc34)c3sc4ccccc4c23)CC1 | 1320 nM (active) | 
COc1ccc(CC2c3cc(OC)c(OC)cc3CC[N+]2(C)CCC(=O)OCCCCCOC(=O)CC[N+]2(C)CCc3cc(OC)c(OC)cc3C2Cc2ccc(OC)c(OC)c2)cc1OC (stereo not given) |  | 123% [at 5.15 µM] (inactive)
C[C@]1(CO)CN(c2cc(C(=O)Nc3ccc4c(c3)-c3c(c(C(N)=O)nn3-c3ccc(F)cc3)CC4)c(Cl)cn2)C[C@@]1(C)CO | 13200 nM (active) | 
N#CCNC(=O)c1ccc(-c2ccnc(Nc3ccc(N4CCOCC4)cc3)n2)cc1 | 16600 nM (active) | 
Cc1c(NC(=O)OC[C@@H]2COCCN2)cn2ncnc(Nc3ccc4c(cnn4Cc4cccc(F)c4)c3)c12 | 935 nM (active) | 
C[C@@H]1CN(CC(=O)Nc2ccc3c(c2)Cc2cccc(-c4cc(=O)cc(N5CCOCC5)o4)c2S3)C[C@H](C)O1 | 18700 nM (active) | 
COc1ccc(C=Cc2cc(OC)c(OC)c(OC)c2)cc1O | inactive | 
Nc1ccn([C@@H]2O[C@H](CO)[C@H](O)C2(F)F)c(=O)n1 | 18.7 nM (active) | 
CCc1cc2c(cc1N1CCC(N3CCOCC3)CC1)C(C)(C)c1[nH]c3cc(C#N)ccc3c1C2=O | inactive | 
Cn1cncc1[C@@](N)(c1ccc(Cl)cc1)c1ccc2c(c1)c(-c1cccc(Cl)c1)cc(=O)n2C | 5900 nM (active) | 
CC(C)c1noc(N2CCC(COc3ccc(-c4ccc(S(C)(=O)=O)cc4)nc3)CC2)n1 | inactive | 
O=C(Nc1cn[nH]c1-c1nc2ccc(CN3CCOCC3)cc2[nH]1)NC1CC1 | 66.2 nM (active) | 
CC1(C)O[C@@H]2C[C@@H]3[C@H]4C[C@@H](F)C5=CC(=O)C=C[C@]5(C)[C@@]4(F)[C@@H](O)C[C@]3(C)[C@]2(C(=O)CO)O1 | inactive | 

Reference: PubChem BioAssay (NCATS)
